High-throughput results: PubChem BioAssay, National Center for Advancing Translational Sciences (NCATS)
Shown are actives, neighbours in structure and some others; about 10% of the full set was active somewhere.
GPT2 inh: GPT2 alanine aminotransferase inhibition | Q8TD30 | Recombinant GPT2, coupled pyruvate oxidase/HRP Amplex Red fluorescence | Potency, µM (doses to about 57.7 µM), for inactives: at the top dose activity change, negative = inhibition, hits mostly inhibitors | 100,000 compounds, 0.25% hits | AID 1671188; further: nearly all actives have a fitted effect of over 60% in size
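Fluorescence of coupled pyruvate oxidase/HRP/Amplex Red system (50uM Amplex, 30 min, dark) reports pyruvate formed by GPT2. Enzyme reaction: 10ng/uL GPT2, 2mM L-alanine, 250uM a-KG, 30 min room temperature, pH 7.5; 50uM AOA control.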
hNpr1 antagonist: antagonists of human natriuretic peptide receptor Npr1; HEK293 hNpr1 GloSensor cGMP, ANP-stimulated luminescence; Potency, µM (doses to about 46.3 µM), for the others: at the highest dose activity change, negative = inhibition, usual class: inhibitors; 76,000 compounds, 1.6% hits; AID 1347048; calls by dose curve; further: nearly all actives have a fitted effect of over 60% in size
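HEK293 cells stably expressing human Npr1 and cGMP GloSensor pGS-40F, loaded 2 h with 2% GloSensor reagent, given compound 30 min at room temperature. Luminescence read before and 20 min after 0.1 nM hNppA.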
NIH3T3 tox: NIH 3T3 cell cytotoxicity | NIH 3T3 viability, CellTiter-Glo ATP luminescence, 48-72 h | Potency, µM (doses to about 96.7 µM), for the others: top-dose activity change, negative = cytotoxicity, most hits filed as inhibitors | 94,000 compounds, 4.3% hits | AID 1345082; further: nearly all actives have a fitted effect of over 55% in size
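Cytotoxicity was measured by CellTiter-Glo ATP luminescence after 48 or 72 h compound exposure at 37 °C. Mouse NIH 3T3 fibroblasts were seeded at 400 cells/well and dosed by 23 nL pin transfer.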
HEK293 tox: cytotoxic compounds in HEK 293 cells; 94,000 compounds, 6.6% hits; HEK 293 viability, ATP luminescence (CellTiter-Glo), 48-72 h; Potency, µM (series often up to 115 µM), inactives show at the top dose activity change, negative = cytotoxicity, actives largely listed as inhibitors; further: nearly all actives have a fitted effect of over 60% in size
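Viability of HEK 293 cells, plated at 250 cells/well, was judged by cellular ATP after compound treatment for 48 or 72 hr. Luminescence was imaged 10 min after CellTiter-Glo addition at room temperature.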
Luciferase inh: Photinus pyralis luciferase inhibition; P08659; purified P. pyralis luciferase, luminescence, biochemical; Potency, µM (series often up to 115 µM), usual class: inhibitors; 76,000 compounds, 2.5% hits; AID 1347043; further: nearly all actives have a fitted effect of over 65% in size
Target sequence (P08659 whole entry, looked up): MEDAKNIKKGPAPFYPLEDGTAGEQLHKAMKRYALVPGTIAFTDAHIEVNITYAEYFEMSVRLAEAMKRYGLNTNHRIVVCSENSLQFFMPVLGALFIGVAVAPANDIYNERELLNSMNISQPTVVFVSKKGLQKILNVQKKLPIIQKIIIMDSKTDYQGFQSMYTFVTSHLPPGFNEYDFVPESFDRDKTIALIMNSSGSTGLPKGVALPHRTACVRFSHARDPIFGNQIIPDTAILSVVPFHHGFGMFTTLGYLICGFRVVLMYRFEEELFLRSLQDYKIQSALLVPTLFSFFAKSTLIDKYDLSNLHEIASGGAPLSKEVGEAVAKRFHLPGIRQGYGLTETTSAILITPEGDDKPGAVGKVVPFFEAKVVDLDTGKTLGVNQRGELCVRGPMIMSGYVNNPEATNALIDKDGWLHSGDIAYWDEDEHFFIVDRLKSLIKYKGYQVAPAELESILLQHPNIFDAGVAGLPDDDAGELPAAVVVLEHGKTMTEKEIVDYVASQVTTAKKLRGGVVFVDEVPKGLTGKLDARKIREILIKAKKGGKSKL
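Luminescence read by CCD imager after adding enzyme (10nM final) to wells holding compound, titrated in qHTS. Substrates 10uM each D-luciferin and ATP; buffer 50mM Tris acetate pH 7.5, 10mM Mg acetate, Tween-20, BSA.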
Numbers without * were called inactive; i = inactive; u = inconclusive; x = no result given; [ ] = another dose, or the depositor's remark. Unless noted, the call rests on the fitted dose curve; in most records, active means well fitted curve in the direction sought with a large enough effect; inconclusive means small, poorly fitted or top-dose-only effect, or another doubt; inactive means no such curve, though single readings can be large; an effect the other way counts as inactive or inconclusive. On the % scale 0 is the no-effect control and ±100 the full control effect; potency means the concentration at half of the fitted maximal effect.

SMILES | GPT2 inh | hNpr1 antagonist | NIH3T3 tox | HEK293 tox | Luciferase inh
COc1cccc(CN2CC(Oc3ccccc3C(=O)NCc3ccccc3)C2)c1 | i | -19% | 35µM* | 40µM* | i
O[C@H]1CC[C@@H](Cc2cc(-c3ccc(F)cc3)on2)O[C@@H]1CNCc1ccncc1 | -7%[88.5 µM] | -13%[70.6 µM] | -18%[174 µM] | -21%[172 µM] | i
COCc1nc(C2CCCN(C(=O)c3ccc(OC)cc3OC)C2)no1 (configuration not stated) | i | -1% | i | -8% | i
COc1ccccc1C(=O)NC[C@@H]1C=C(C)[C@H](Cc2nc3ccncc3[nH]2)C[C@H]1C(C)C | -13%[88.5 µM] | -19%[70.6 µM] | u | 35µM* | i
C/C(=C(/OCCOc1ccc(Cl)cc1)c1ccc(Cl)cc1Cl)n1ccnc1 | -9% | x | x | x | x
c1cc(-c2nnc([C@H]3CCN(C4CCCCC4)C3)o2)ccn1 | i | -16%[70.6 µM] | -12%[138 µM] | -19%[172 µM] | u
CN(C)c1ccc(CN2CC(N3CCc4ccccc43)C2)cc1 | i | -6%[70.6 µM] | 89µM* | 89µM* | i
CC(NC(=O)c1cc(-c2ccccc2C(F)(F)F)nc2c1cnn2C)C(C)(C)C (configuration not stated) | x | x | u | 45µM* | x
Cc1nc2scc(CC(=O)N3CCOCC3)n2c(=O)c1-c1cc(C)n(-c2ccc(C(C)C)cc2)n1 | i | -1% | -25% | -23% | i
COc1ccccc1-c1[nH]nc2ncc(-c3cnn(C)c3)nc12 | 1%[88.5 µM] | 3%[70.6 µM] | u | 35µM* | i
O=C(C1CCC1)N1C[C@@H]2CC[C@H](C1)N(C(=O)Nc1ccc(F)c(F)c1)C2 | i[11.5 µM] | -2% | u | u | u
O=C(Cc1ccccc1)N1CCC2(CC1)CC(c1cccc(C(F)(F)F)c1)=NO2 | x | x | u | 45µM* | x
CCC(=O)N1CCCN(CCN(C)C)c2ccccc21 | 0% | 5% | -2% | -2% | i
O=c1c2nc(-c3cccnc3)ccc2ncn1-c1ccc(F)cc1F | i | 0%[70.6 µM] | u | 71µM* | i
CCN(C)C(=O)CCc1c(C)nn(-c2cccc(C)c2)c1Oc1ccccc1 | -21% | -21% | 35µM* | 40µM* | i
COc1ccc(OC)c(-c2noc(Nc3cccc(F)c3)n2)c1 | i | -5% | -12% | u | i
O=C(NCc1ccc(Cl)cc1)c1cc2n(n1)CC(c1ccc(Cl)cc1)OC2 (configuration not stated) | 4% | u | 35µM* | u | i
O=C(NCC1CCCCC1)c1cc(-c2ccc(F)cc2)c2nncn2n1 | i | x | 6.3µM* | u | x
O=C(Nc1ccc2c(N3CCOCC3)ncnc2c1)c1ccco1 | i | 2% | -28% | u | i
O=C1NC2(CCCN(Cc3cncs3)C2)COc2ccccc21 (configuration not stated) | -8% | -6% | 22µM* | 28µM* | i
Cc1ccc(Nc2ccnc(N3CCCC(C(=O)NCC4CC4)C3)n2)cc1 (configuration not stated) | i | x | 35µM* | 35µM* | x
O=[S+]([O-])(c1ccccc1)N1CC(Oc2ccc(F)cc2F)C1 | 0% | x | -20% | -15% | x
O=C(C[C@@H]1CCNC[C@@H]1Cc1cc(COc2ccccc2)on1)Nc1ccccc1 | 5%[88.5 µM] | -9%[70.6 µM] | 32µM* | 40µM* | i
Cc1ccc2nc(NC(=O)CSc3nc4c(c(=O)n3-c3ccccc3)SCC4)sc2c1 | 2% | x | x | x | x
OC[C@@H]1CN(C2CCCC2)C[C@H]1c1nc(-c2ccncc2)no1 | i | -2% | -12% | i | 25µM*
CN(Cc1cccnc1)c1nc2c(c(=O)[nH]1)CCN(Cc1ccc(C(F)(F)F)cc1)CC2 | i | -17% | u | 32µM* | i
CC1CN(C(=O)C2CCN(c3nc(-c4ccccc4)nc4c3CCC4)CC2)CCN1 (configuration not stated) | -3% | -8% | u | u | i
O=C(c1ccc2cc[nH]c2c1)N1CCCC(Cc2noc(-c3ccccc3)n2)C1 (configuration not stated) | i | 1% | 20µM* | u | i
CCOCCN1C(=O)COC[C@@H]1[C@H](O)c1ccc(NC(=O)COc2ccccc2)cc1 | 4%[88.5 µM] | 0%[70.6 µM] | -20%[138 µM] | -27%[172 µM] | i
